The record followed here is PubChem BioAssay.

Several values for one entry are separate records, joined by “and”; a condition that tells them apart may be missing. Identical values can stand only once. Activity calls are given as the source filed them.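 Rule for the calls, unless noted: active = compounds whose cell count with miR-34 switched on is under 0.7 times the count with it off; inactive = the rest.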

Assay [1] is described as follows: sensitizers of A549 cells to miR-34 induction, primary screen, imaging, A549 dox-inducible miR-34, nuclei and caspase counts (AID 1347080). Particulars: A549 miR-34 inducible, Hoechst nuclei count, 48 h.
The target of assay [2] is NAD(+) hydrolase SARM1 (Homo sapiens) (UniProt Q6SZW1). In words: SARM1 TIR NADase inhibitors, cell lysate, NAD-Glo luminescence (AID 1508614;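 active = compound whose remaining NAD level is above about 45 nM, limit read from the data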;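 note: higher remaining NAD means stronger inhibition of SARM1 NADase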). Particulars: SAM-TIR HEK293T lysate NADase, at 1 µM, stronger effect = higher value.
NAD(+) hydrolase SARM1 (Homo sapiens), sequence (Q6SZW1 whole entry, looked up, the tested form may be a part): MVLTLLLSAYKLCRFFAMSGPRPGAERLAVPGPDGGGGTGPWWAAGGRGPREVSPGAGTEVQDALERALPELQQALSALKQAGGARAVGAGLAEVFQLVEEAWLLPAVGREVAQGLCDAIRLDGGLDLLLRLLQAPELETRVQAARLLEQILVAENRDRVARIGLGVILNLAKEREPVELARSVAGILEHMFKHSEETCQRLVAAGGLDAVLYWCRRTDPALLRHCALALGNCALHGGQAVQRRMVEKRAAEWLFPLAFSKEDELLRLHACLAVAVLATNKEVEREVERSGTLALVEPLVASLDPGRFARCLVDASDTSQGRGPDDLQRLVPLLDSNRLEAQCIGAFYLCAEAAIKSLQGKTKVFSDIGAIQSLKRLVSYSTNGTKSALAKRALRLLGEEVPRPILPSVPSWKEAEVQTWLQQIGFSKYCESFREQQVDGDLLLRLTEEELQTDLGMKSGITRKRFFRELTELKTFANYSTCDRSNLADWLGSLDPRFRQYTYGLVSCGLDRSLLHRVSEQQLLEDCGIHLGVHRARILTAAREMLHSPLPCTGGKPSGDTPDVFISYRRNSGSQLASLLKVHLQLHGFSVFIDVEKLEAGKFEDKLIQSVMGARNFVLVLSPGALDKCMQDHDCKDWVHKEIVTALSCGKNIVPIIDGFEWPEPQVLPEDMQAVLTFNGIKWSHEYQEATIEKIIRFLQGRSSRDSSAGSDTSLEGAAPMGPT
Assay [3] has as its target Mitogen-activated protein kinase 7 (Homo sapiens) (UniProt Q13164). In words: ERK5 transactivation activators in reporter cells, primary screen, cell-based, HTS (AID 1508626;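 active = luciferase signal above three times the same-plate solvent-only control wells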;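 note: luciferase driven by Gal4-ERK5 fusion binding five Gal4 sites before minimal TATA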). Particulars: HeLa Gal4-ERK5 transactivation, 18 h, at 5 µM, stronger effect = higher value.
A short description of assay [4]: survival rescue of mitochondrial mutant cells in low glucose, primary screen, MELAS cybrids, Rieske KO mouse fibroblasts, CellTiter-Glo (AID 1508586;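 active = mean z-score across replicates of 1.96 or higher in either the MELAS or the Rieske mutant cell line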;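 note: z relative to plate mean and SD of compound and empty wells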).
Assay [5] is described as follows: viability rescue of complex I mutant cybrids, primary screen, cell-based, galactose medium, ATP luminescence (AID 1645843;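 active = z-score of at least 1.8 in each of two replicates, scored against plate mean and spread of sample wells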;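 note: positive z means more ATP and so rescue of galactose-driven cybrid death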). As to conditions: complex I mutant cybrid cells, 72 h, stronger effect = higher value.
The mark [6] stands for this setting: stronger effect = lower value, cell number ratio, induced over uninduced.
Where [7] appears, read: measured here: relative caspase fold change +Dox/-Dox.
The mark [8] stands for this setting: measured here: total cells with miR-34 induction, stronger effect = lower value.
Where [9] appears, read: measured here: total cells without miR-34 induction.
The mark [10] stands for this setting: MELAS cybrid survival, CellTiter-Glo 48 h, stronger effect = higher value.
The mark [11] stands for this setting: Rieske KO mouse fibroblast survival, CellTiter-Glo 72 h.

Mitogen-activated protein kinase 7 (Homo sapiens), sequence (Q13164 whole entry, looked up, the tested form may be a part): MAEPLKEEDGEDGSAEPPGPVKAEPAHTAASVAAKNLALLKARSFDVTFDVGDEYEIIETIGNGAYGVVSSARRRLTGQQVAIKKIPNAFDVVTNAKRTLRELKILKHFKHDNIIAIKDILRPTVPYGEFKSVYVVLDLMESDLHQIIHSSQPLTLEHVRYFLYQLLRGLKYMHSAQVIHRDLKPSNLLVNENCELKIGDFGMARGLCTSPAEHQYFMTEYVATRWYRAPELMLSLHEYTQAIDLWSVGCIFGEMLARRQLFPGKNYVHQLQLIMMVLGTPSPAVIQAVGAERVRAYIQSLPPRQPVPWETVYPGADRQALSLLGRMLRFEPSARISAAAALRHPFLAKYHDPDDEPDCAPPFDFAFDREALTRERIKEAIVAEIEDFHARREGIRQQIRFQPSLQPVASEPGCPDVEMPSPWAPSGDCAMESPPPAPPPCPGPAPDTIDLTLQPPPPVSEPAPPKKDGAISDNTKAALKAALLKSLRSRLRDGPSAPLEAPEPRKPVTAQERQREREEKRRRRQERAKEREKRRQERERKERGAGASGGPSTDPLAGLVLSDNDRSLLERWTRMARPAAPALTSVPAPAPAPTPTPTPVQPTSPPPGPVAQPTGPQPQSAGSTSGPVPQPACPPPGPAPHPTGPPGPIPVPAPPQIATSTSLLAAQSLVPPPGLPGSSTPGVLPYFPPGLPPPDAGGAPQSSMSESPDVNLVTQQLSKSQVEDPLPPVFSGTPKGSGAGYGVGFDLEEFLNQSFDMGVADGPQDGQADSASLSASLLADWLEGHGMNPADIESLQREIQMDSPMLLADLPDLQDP

With `O=C1C(O)=C(O)C(=O)C(O)=C1O`, the fold change in assay [1] (setting [6]) was 0.863 (inactive) and 0.913 (inactive); in assay [1] (setting [7]) it was 1.35 and 4.01. Moreover, the cell count in assay [1] (setting [8]) is 9350 and 12000; in assay [1] (setting [9]), 10800 and 13100. Moreover, the remaining NAD in assay [2] was 10 nM (inactive). Also, in assay [3], the luciferase signal was 20 AU (inactive).

Regarding `CCCCCC(C)N` (centres undefined), the figures for the fold change in assay [1] (setting [6]) and in assay [1] (setting [7]) were 0.893 (inactive) and 1.93, respectively. The figures for the cell count in assay [1] (setting [8]) and in assay [1] (setting [9]) were 11000 and 12400, respectively. Further, the remaining NAD in assay [2] was 10 nM (inactive).

In the case of `CCC(=O)O[C@H]1[C@H](O[C@@H]2[C@@H](C)[C@H](O[C@H]3C[C@@](C)(OC)[C@@H](O)[C@H](C)O3)[C@@H](C)C(=O)O[C@H](CC)[C@@](C)(O)[C@H](O)[C@@H](C)C(=O)[C@H](C)C[C@@]2(C)O)O[C@H](C)C[C@@H]1N(C)C`, the fold change was 0.893 (inactive) in assay [1] (setting [6]) and 3.7 in assay [1] (setting [7]). The cell count was determined as 11600 in assay [1] (setting [8]) and 12900 in assay [1] (setting [9]). The remaining NAD in assay [2] is 10 nM (inactive). Further, the luciferase signal in assay [3] was 180 AU (active).

Regarding `CC(=O)OCC1=C(C(=O)O)N2C(=O)[C@@H](NC(=O)CSc3ccncc3)[C@H]2SC1`, the fold change is 0.915 (inactive) in assay [1] (setting [6]) and 4.65 in assay [1] (setting [7]). For the same molecule, the values for the cell count in assay [1] (setting [8]) and in assay [1] (setting [9]) were 11600 and 12700, respectively. In assay [2], the remaining NAD was 10 nM (inactive). Besides, in assay [3], the luciferase signal is 32 AU (inactive).

As to `O=C(CCBr)N1CCN(C(=O)CCBr)CC1`, the figures for the fold change in assay [1] (setting [6]) and in assay [1] (setting [7]) were 0.869 (inactive) and 2.68, respectively. The cell count in assay [1] (setting [8]) was found to be 6360; in assay [1] (setting [9]) it was 7310. Further, the remaining NAD in assay [2] was 10 nM (inactive). In assay [3], the luciferase signal was 92 AU (inactive).

For the molecule `COc1ccc(-c2cc(C(F)F)nn2-c2ccc(S(N)(=O)=O)cc2)cc1F`, the fold change is 0.791 (inactive) in assay [1] (setting [6]) and 2.48 in assay [1] (setting [7]). Also, the cell count was 10300 in assay [1] (setting [8]) and 13000 in assay [1] (setting [9]). Further, in assay [2], the remaining NAD is 10 nM (inactive). Moreover, the luciferase signal in assay [3] is 44 AU (inactive).

Take `NC(=O)NC(=O)Cc1ccccc1`: the results for the fold change in assay [1] (setting [6]) and in assay [1] (setting [7]) were 0.88 (inactive) and 0.863, respectively. The values for the cell count in assay [1] (setting [8]) and in assay [1] (setting [9]) were 11800 and 13400, respectively. The remaining NAD in assay [2] is 10 nM (inactive). In assay [3], the luciferase signal was 160 AU (inactive).

As to `CN1CCN(c2cc3c(cc2F)c(=O)c(C(=O)O)cn3-c2ccc(F)cc2)CC1`, the fold change in assay [1] (setting [6]) is 0.87 (inactive); in assay [1] (setting [7]) it was 0.995. The cell count in assay [1] (setting [8]) turned out to be 6840; in assay [1] (setting [9]), 7860. Also, in assay [2], the remaining NAD is 10 nM (inactive).

Consider `COC(=O)CCc1ccc(OCC(O)CNC(C)C)cc1` (centres undefined), for which the fold change in assay [1] (setting [6]) was 0.896 (inactive) and 0.841 (inactive) and 0.908 (inactive); in assay [1] (setting [7]), 0.838 and 0.901 and 1.51. Further, the cell count in assay [1] (setting [8]) is 9510 and 7720 and 9690; in assay [1] (setting [9]), 10600 and 9170 and 10700. For the same molecule, the z-score is -0.164 (inactive) and -0.834 (inactive) and -0.539 (inactive) in assay [4] (setting [10]); -0.149 and -1.1 and -1.41 in assay [4] (setting [11]); 0.52 (inactive) and 0.07 (inactive) in assay [5].

As for `CN(CCCN1c2ccccc2CCc2ccccc21)CC(=O)c1ccc(Cl)cc1`, the fold change in assay [1] (setting [6]) is 0.782 (inactive) and 0.894 (inactive); in assay [1] (setting [7]), 1.92 and 1.33. In addition, the cell count in assay [1] (setting [8]) was 5730 and 6590; in assay [1] (setting [9]) it was 7330 and 7370. In addition, the z-score in assay [4] (setting [10]) is 0.202 (inactive); in assay [4] (setting [11]), 0.354; in assay [5], -1.82 (inactive) and -0.185 (inactive).

Turning to `COc1cc(C)nc(-n2nc(C)cc2OC)n1`, the fold change in assay [1] (setting [6]) is 0.917 (inactive) and 1.02 (inactive); in assay [1] (setting [7]), 1.25 and 2.09. For the same molecule, the cell count was 8860 and 9160 in assay [1] (setting [8]); 9670 and 8950 in assay [1] (setting [9]). Moreover, the results for the z-score in assay [4] (setting [10]), in assay [4] (setting [11]) and in assay [5] were 0.813 (inactive), 0.154 and 0.61 (inactive), respectively.

Turning to `CC(=O)Nc1c(I)cc(I)c(C(=O)O)c1I`, the values for the fold change in assay [1] (setting [6]) and in assay [1] (setting [7]) were 0.913 (inactive) and 2.27, respectively. Also, the cell count in assay [1] (setting [8]) was found to be 12100; in assay [1] (setting [9]) it was 13200. For the same molecule, in assay [2], the remaining NAD is 10 nM (inactive). The luciferase signal in assay [3] was 40 AU (inactive).

In the case of `CCCCNc1c(C(=O)OCC)c(C)nc2c1cnn2CC`, the fold change was 1.09 (inactive) and 0.956 (inactive) and 0.928 (inactive) in assay [1] (setting [6]); 1.73 and 0.694 and 0.876 in assay [1] (setting [7]). In addition, the cell count in assay [1] (setting [8]) was 9150 and 8740 and 7780; in assay [1] (setting [9]) it was 8430 and 9140 and 8370. The z-score in assay [4] (setting [10]) was 2.27 (active); in assay [4] (setting [11]), 1.7; in assay [5], 0.17 (inactive) and 0.34 (inactive).

For the molecule `NC(=O)c1ccc([N+](=O)[O-])cc1Cl`, the fold change was 0.897 (inactive) in assay [1] (setting [6]) and 3.38 in assay [1] (setting [7]). Further, the cell count in assay [1] (setting [8]) was determined as 11800; in assay [1] (setting [9]) it was 13200. In assay [2], the remaining NAD was 10 nM (inactive). Besides, the luciferase signal in assay [3] is 180 AU (inactive).

Turning to `CN1CCCN=C1COC(=O)C(O)(c1ccccc1)C1CCCCC1` (centres undefined), the figures for the fold change in assay [1] (setting [6]) and in assay [1] (setting [7]) were 0.832 (inactive) and 3.67, respectively. Also, the cell count worked out at 10300 in assay [1] (setting [8]) and 12400 in assay [1] (setting [9]). Further, in assay [2], the remaining NAD is 10 nM (inactive). In addition, the luciferase signal in assay [3] is 80 AU (inactive).

For `Oc1cccc(O)c1`, the fold change in assay [1] (setting [6]) is 0.918 (inactive); in assay [1] (setting [7]) it was 2.54. The cell count in assay [1] (setting [8]) was determined as 12000; in assay [1] (setting [9]), 13100. Moreover, in assay [2], the remaining NAD was 10 nM (inactive). For the same molecule, the luciferase signal in assay [3] is 20 AU (inactive).

As to `CC1(C)S[C@@H]2[C@H](NC(=O)C(C(=O)O)c3ccccc3)C(=O)N2[C@H]1C(=O)O` (some centres undefined), the fold change in assay [1] (setting [6]) is 0.874 (inactive); in assay [1] (setting [7]), 0.602. Further, the cell count in assay [1] (setting [8]) was 11000; in assay [1] (setting [9]), 12600. In assay [2], the remaining NAD was 10 nM (inactive). In addition, in assay [3], the luciferase signal is 84 AU (inactive).

As for `C[C@@H]1CN(c2c(F)c(F)c3c(=O)c(C(=O)O)cn(C4CC4)c3c2F)C[C@H](C)N1`, the results for the fold change in assay [1] (setting [6]) and in assay [1] (setting [7]) were 0.896 (inactive) and 0.855, respectively. The figures for the cell count in assay [1] (setting [8]) and in assay [1] (setting [9]) were 8680 and 9690, respectively. Further, in assay [2], the remaining NAD is 10 nM (inactive).
